Here are results for 9 molecules from PubChem BioAssay (NCI).

This is part of a sample that, as a whole, favours compounds with a hit. Of some 79,000 tested, about 15% had one in any assay. Values without a mark were called inactive. Activity calls are given as the source filed them. No stated cut-off is given here; in the data, active means growth inhibition above about 70%; inactive means the rest.

Experiment [1] can be described thus: NCI Yeast Anticancer Drug Screen. Data for the rad50 strain (AID 155).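 Further: 0% = growth of vehicle-only cultures of the same strain.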 The note with it: S. cerevisiae rad50 strain growth inhibition, stronger effect = higher value. The method in brief:
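Cells are treated with compound, grown, and their growth is then scored against vehicle-only cultures of the same repair-deficient yeast strain.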

Experiment [2] is described as follows: NCI Yeast Anticancer Drug Screen. Data for the mec2-1 strain (AID 157). The note with it: S. cerevisiae mec2-1 strain, stronger effect = higher value. The method in brief: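 Growth inhibition is read against vehicle-treated controls after compound exposure of the mec2-1 yeast strain, which is defective in DNA damage repair or cell cycle control.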
Experiment [3] can be described thus: NCI Yeast Anticancer Drug Screen. Data for the sgs1 mgt1 strain (AID 161).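 Further: 0% = growth of cultures given vehicle only.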 The note with it: S. cerevisiae sgs1 mgt1 strain, stronger effect = higher value. A digest of the protocol:
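Percent growth inhibition was derived by comparing compound-exposed mutant yeast with vehicle-exposed cultures. The strain carries alterations in DNA damage repair.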

Experiment [4] is described as follows: NCI Yeast Anticancer Drug Screen. Data for the cln2 rad14 strain (AID 165).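 Further: 0% = growth equal to vehicle treated cultures.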 The settings on record: S. cerevisiae cln2 rad14 strain, stronger effect = higher value. A digest of the protocol: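 Growth inhibition, relative to vehicle-treated controls, is the read-out. The test organism is a yeast strain with defined genetic alterations, cln2 rad14.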
Experiment [5] is described as follows: NCI Yeast Anticancer Drug Screen. Data for the bub3 strain (AID 167). The settings on record: S. cerevisiae bub3 mutant strain, stronger effect = higher value. A digest of the protocol: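 Part of a panel of yeast mutants defective in DNA damage repair or cell cycle regulation. Each strain is grown with compound, and inhibition is calculated relative to solvent-treated cultures.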

Experiment [6] is described as follows: NCI Yeast Anticancer Drug Screen. Data for the mlh1 rad18 strain (AID 175). The note with it: S. cerevisiae mlh1 rad18 strain growth inhibition, stronger effect = higher value. A digest of the protocol: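 Cells of a genetically altered yeast strain, deficient in DNA damage repair, were treated with compound. Their growth was then compared with that of vehicle-treated cultures to give inhibition.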

Setting [7] is: at 5.0 µM (retest, dose inferred, filed as 0.5).
[8] abbreviates: at 50.0 µM (retest, dose inferred, filed as 5.0).

Take `O=[C-]c1ccccc1[C-]=O.[Pd+2].c1ccc([PH+](c2ccccc2)c2ccccc2)cc1.c1ccc([PH+](c2ccccc2)c2ccccc2)cc1`: the growth inhibition in experiment [1] (setting [7]) is 11%; in experiment [1] (setting [8]) it was 44%; in experiment [1] (at 50.0 µM), 34.6%; in experiment [2] (setting [7]), 7%; in experiment [2] (setting [8]), 54%; in experiment [2] (at 50.0 µM), 35%. Besides, the growth inhibition in experiment [3] (setting [7]) is 23%; in experiment [3] (setting [8]) it was 69%; in experiment [3] (at 50.0 µM) it was 84.5% (active); in experiment [4] (setting [7]), 5%; in experiment [4] (setting [8]), 40%; in experiment [4] (at 50.0 µM), -0.7%. Besides, the growth inhibition in experiment [5] (setting [7]) was 4%; in experiment [5] (setting [8]), 97% (active); in experiment [5] (at 50.0 µM) it was 14.7%; in experiment [6] (setting [7]), 14%; in experiment [6] (setting [8]) it was 80% (active); in experiment [6] (at 50.0 µM), 60.9%.
Regarding `COC1CC(OC2C(C)OC(OC3C(C)OC(OC4CCC5(C)C(=CCC6(O)C5CC(OC(=O)c5ccc(O)cc5)C5(C)C(O)(C(C)=O)CCC65O)C4)CC3OC)CC2OC)OC(C)C1O` (configuration not stated) (tested in a mixture with another compound), the growth inhibition in experiment [1] (setting [7]) is 1%; in experiment [1] (setting [8]) it was 68%; in experiment [1] (at 50.0 µM), 45.9%; in experiment [2] (setting [7]), 8%; in experiment [2] (setting [8]), 82% (active); in experiment [2] (at 50.0 µM), 39.1%. Further, the growth inhibition in experiment [3] (setting [7]) was 1%; in experiment [3] (setting [8]), 89% (active); in experiment [3] (at 50.0 µM) it was 68.7%; in experiment [4] (setting [7]) it was -7%; in experiment [4] (setting [8]) it was 49%; in experiment [4] (at 50.0 µM), 48.6%. For the same molecule, the growth inhibition in experiment [5] (setting [7]) was 6%; in experiment [5] (setting [8]) it was 74% (active); in experiment [5] (at 50.0 µM), 60.5%; in experiment [6] (setting [7]), -3%; in experiment [6] (setting [8]), 83% (active); in experiment [6] (at 50.0 µM), 55.1%.
In the case of `O=C1C(CCl)(CCl)CCC12CNC(Cl)(Cl)C2` (configuration not stated), the growth inhibition in experiment [1] (setting [7]) was -1%; in experiment [1] (setting [8]), 0%; in experiment [1] (at 50.0 µM), 6.8%; in experiment [2] (setting [7]), -1%; in experiment [2] (setting [8]) it was 4%; in experiment [2] (at 50.0 µM), 15.8%. Besides, the growth inhibition in experiment [3] (setting [7]) is 1%; in experiment [3] (setting [8]), 0%; in experiment [3] (at 50.0 µM) it was 21.6%; in experiment [4] (setting [7]), 1%; in experiment [4] (setting [8]), 5%; in experiment [4] (at 50.0 µM) it was 39.6%. The growth inhibition is -3% in experiment [5] (setting [7]); -5% in experiment [5] (setting [8]); 23.2% in experiment [5] (at 50.0 µM); -1% in experiment [6] (setting [7]); 0% in experiment [6] (setting [8]); 28.8% in experiment [6] (at 50.0 µM).
Take `COc1ccc2c(c1)CCC(N1CCCC(=O)C1)C2` (configuration not stated): the growth inhibition in experiment [1] (setting [7]) is 9%; in experiment [1] (setting [8]), 11%; in experiment [1] (at 50.0 µM), 23.1%; in experiment [2] (setting [7]) it was 8%; in experiment [2] (setting [8]), 17%; in experiment [2] (at 50.0 µM) it was 24.4%. Besides, the growth inhibition in experiment [3] (setting [7]) was 8%; in experiment [3] (setting [8]) it was 26%; in experiment [3] (at 50.0 µM), 66%; in experiment [4] (setting [7]), 11%; in experiment [4] (setting [8]), 38%; in experiment [4] (at 50.0 µM) it was 17.4%. Also, the growth inhibition in experiment [5] (setting [7]) was 4%; in experiment [5] (setting [8]), 31%; in experiment [5] (at 50.0 µM), 89.1% (active); in experiment [6] (setting [7]), 9%; in experiment [6] (setting [8]) it was 29%; in experiment [6] (at 50.0 µM) it was 25.1%.
For `O=P(c1ccccc1)(c1ccccc1)c1ccccc1.[Cl][Sn]([c]1ccccc1)([c]1ccccc1)[c]1ccccc1`, the growth inhibition in experiment [1] (setting [7]) is 99% (active); in experiment [1] (setting [8]), 98% (active); in experiment [1] (at 50.0 µM), 99.6% (active); in experiment [2] (setting [7]) it was 97% (active); in experiment [2] (setting [8]), 98% (active); in experiment [2] (at 50.0 µM), 99.7% (active). The growth inhibition in experiment [3] (setting [7]) was 99% (active); in experiment [3] (setting [8]) it was 99% (active); in experiment [3] (at 50.0 µM), 99.7% (active); in experiment [4] (setting [7]), 99% (active); in experiment [4] (setting [8]), 98% (active); in experiment [4] (at 50.0 µM), 99.1% (active). For the same molecule, the growth inhibition in experiment [5] (setting [7]) is 99% (active); in experiment [5] (setting [8]), 98% (active); in experiment [5] (at 50.0 µM) it was 99.3% (active); in experiment [6] (setting [7]), 99% (active); in experiment [6] (setting [8]), 99% (active); in experiment [6] (at 50.0 µM), 99.5% (active).
On to `O=Cc1ccccc1O.O=Cc1ccccc1O.[O]=[Mo]=[O]`, for which the growth inhibition in experiment [1] (setting [7]) is 5%; in experiment [1] (setting [8]) it was 29%; in experiment [1] (at 50.0 µM), 11.8%; in experiment [2] (setting [7]), -1%; in experiment [2] (setting [8]), 36%; in experiment [2] (at 50.0 µM), 3.65%. Besides, the growth inhibition is 8% in experiment [3] (setting [7]); 41% in experiment [3] (setting [8]); 8.2% in experiment [3] (at 50.0 µM); -7% in experiment [4] (setting [7]); 16% in experiment [4] (setting [8]); 42% in experiment [4] (at 50.0 µM). Also, the growth inhibition is -3% in experiment [5] (setting [7]); 34% in experiment [5] (setting [8]); -5.6% in experiment [5] (at 50.0 µM); 2% in experiment [6] (setting [7]); 46% in experiment [6] (setting [8]); 2.45% in experiment [6] (at 50.0 µM).
`O=C1CCC(=O)N1SC(Cl)(Cl)Cl`: the growth inhibition was 21% in experiment [1] (setting [7]); 26% in experiment [1] (setting [8]); 99.7% (active) in experiment [1] (at 50.0 µM); 20% in experiment [2] (setting [7]); 4% in experiment [2] (setting [8]); 99.7% (active) in experiment [2] (at 50.0 µM). The growth inhibition is 7% in experiment [3] (setting [7]); 6% in experiment [3] (setting [8]); 99.7% (active) in experiment [3] (at 50.0 µM); -11% in experiment [4] (setting [7]); -13% in experiment [4] (setting [8]); 99% (active) in experiment [4] (at 50.0 µM). In addition, the growth inhibition in experiment [5] (setting [7]) was -12%; in experiment [5] (setting [8]), 2%; in experiment [5] (at 50.0 µM), 99.5% (active); in experiment [6] (setting [7]), 2%; in experiment [6] (setting [8]), 18%; in experiment [6] (at 50.0 µM), 99.5% (active).
For `C#CC1(OC(C)=O)CCC2C3CC=C4C=C(OC(C)=O)CCC4(C)C3CCC21C` (configuration not stated), the growth inhibition in experiment [1] (setting [7]) is 16%; in experiment [1] (setting [8]) it was 48%; in experiment [1] (at 50.0 µM) it was 90.5% (active); in experiment [2] (setting [7]) it was -1%; in experiment [2] (setting [8]), 17%; in experiment [2] (at 50.0 µM), 40.2%. The growth inhibition in experiment [3] (setting [7]) is 2%; in experiment [3] (setting [8]), 56%; in experiment [3] (at 50.0 µM), 86.9% (active); in experiment [4] (setting [7]), 10%; in experiment [4] (setting [8]), 15%; in experiment [4] (at 50.0 µM), -0.6%. Further, the growth inhibition in experiment [5] (setting [7]) was 1%; in experiment [5] (setting [8]) it was 3%; in experiment [5] (at 50.0 µM), 13.9%; in experiment [6] (setting [7]), 2%; in experiment [6] (setting [8]), -4%; in experiment [6] (at 50.0 µM), 61.1%.
Take `CC(C)C1(NC(=O)C2CC3c4cccc5[nH]cc(c45)CC3N(C)C2)OC2(O)C3CCCN3C(=O)C(Cc3ccccc3)N2C1=O` (configuration not stated): the growth inhibition in experiment [1] (setting [7]) is -26%; in experiment [1] (setting [8]), 94% (active); in experiment [1] (at 50.0 µM) it was 86.2% (active); in experiment [2] (setting [7]) it was -2%; in experiment [2] (setting [8]), 96% (active); in experiment [2] (at 50.0 µM) it was 90.8% (active). The growth inhibition is -10% in experiment [3] (setting [7]); 92% (active) in experiment [3] (setting [8]); 86.7% (active) in experiment [3] (at 50.0 µM); 1% in experiment [4] (setting [7]); 96% (active) in experiment [4] (setting [8]); 84.3% (active) in experiment [4] (at 50.0 µM). In addition, the growth inhibition in experiment [5] (setting [7]) was 30%; in experiment [5] (setting [8]), 96% (active); in experiment [5] (at 50.0 µM) it was 86.3% (active); in experiment [6] (setting [7]), 4%; in experiment [6] (setting [8]) it was 97% (active); in experiment [6] (at 50.0 µM) it was 83.4% (active).
